Screens deposited in PubChem by National Center for Advancing Translational Sciences (NCATS).
An excerpt weighted towards active compounds, which were near 2.9% of everything screened.
GLP1R cytotox: cytotoxic in the GLP-1 receptor inverse agonist counter-screen | HEK293 cAMP-luciferase reporter cells, luminescence, 24 h | Potency, µM (doses to about 38.3 µM), for the others: top-dose activity change, negative = inhibition, hits mostly inhibitors | hit rate 0.13% among 410,000;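 also: loss of luciferase light is scored as toxicity; potency is read from the fitted curve at half-maximal effect; % is scaled to controls: 0 for no effect and ±100 for the full control effect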
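Luminescence readout: signal drop marks cytotoxicity. Plated cells grew 12 h at 37 °C, 5% CO2, received 23 nL compound for 24 h, then got luciferase reagent, read after 12 min at RT.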
GLP-1R agonist: GLP-1 receptor (human) agonism; P43220; HEK293 GLP-1R CRE-luciferase, luminescence, 4-6 h; cells express a hypersensitive GLP-1R form; Potency, µM (series often up to 45.6 µM), for inactives: at the highest dose activation, hits mostly activators; hit rate 0.007% among 380,000; also: potency is read from the fitted curve at half-maximal effect; % of control where 0% means no effect
Target sequence (P43220 whole entry, looked up): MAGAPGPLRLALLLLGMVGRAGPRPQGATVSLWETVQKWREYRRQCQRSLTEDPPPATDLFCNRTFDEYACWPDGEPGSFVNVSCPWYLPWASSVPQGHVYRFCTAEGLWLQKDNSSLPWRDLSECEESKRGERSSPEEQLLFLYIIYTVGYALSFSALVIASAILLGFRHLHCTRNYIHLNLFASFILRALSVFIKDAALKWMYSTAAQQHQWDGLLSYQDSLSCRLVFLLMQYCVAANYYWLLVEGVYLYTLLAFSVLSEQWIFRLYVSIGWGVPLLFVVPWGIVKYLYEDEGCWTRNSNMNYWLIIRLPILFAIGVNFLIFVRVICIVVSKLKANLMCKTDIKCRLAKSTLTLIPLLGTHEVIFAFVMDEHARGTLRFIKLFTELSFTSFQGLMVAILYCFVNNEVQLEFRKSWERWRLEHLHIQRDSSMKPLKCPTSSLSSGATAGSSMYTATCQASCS
p53 reactivation: restores transcriptional activity of mutant p53; H1299 p53-A138V BP100-luciferase reporter, luminescence, 24 h; Potency, µM (doses to about 92.2 µM), for the others: at the highest dose activity change, positive = activation, most hits filed as activators; hit rate 0.063% among 320,000; also: potency is read from the fitted curve at half-maximal effect; % of control where 0% means no effect; nearly all actives have a fitted effect of over 45% in size
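p53-null H1299 cells stably carrying temperature-sensitive p53-A138V and a BP100-luciferase reporter were pinned with compounds (4-point, 1:5 series) and held 24 hrs at 37 deg C. Luminescence was read 10 min after detection reagent.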
ClpP mod: qHTS Assay for Activators of ClpP. ATP-dependent Clp protease proteolytic subunit (Bacillus subtilis (strain 168)), P80244. purified B. subtilis ClpP, FRET peptide cleavage, 20 min. Potency, µM (highest dose often 57.5 µM), for inactives: at the top dose activity change, negative = active. hit rate 1.9% among 340,000; active = well fitted falling curve with a large enough effect; inconclusive = small, poorly fitted or top-dose-only effect; inactive = no such curve, though single readings can be large or run the other way; also: potency is read from the fitted curve at half-maximal effect; the source files actives as falling curves though it sought activators and does not explain the sign; nearly all actives have a fitted effect of over 65% in size
Target sequence (P80244 whole entry, looked up): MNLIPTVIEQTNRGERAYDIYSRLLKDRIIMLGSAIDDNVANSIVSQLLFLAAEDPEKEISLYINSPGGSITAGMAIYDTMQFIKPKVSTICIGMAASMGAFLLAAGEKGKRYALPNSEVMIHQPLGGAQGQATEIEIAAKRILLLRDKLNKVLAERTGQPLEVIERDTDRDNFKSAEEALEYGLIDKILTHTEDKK
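ClpP 10 microg/mL final, pH 8 Tris/KCl buffer with BSA, glycerol, Tween-20; compound pinned in; FRET-FV substrate; RT 20 min; Ex320/Em430; ΔFRET vs ADEP 5.8 microM, DMSO, no enzyme.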
LDHA block: inhibitors of human lactate dehydrogenase A | purified LDHA, NADH/diaphorase-resazurin fluorescence; active compounds read low | hit rate 0.15% among 480,000 | activity change, % (values are at about 110 or 230 µM) | P00338; in the data active = activity change below about -30%; inconclusive = mostly about -25% to -30%;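 also: plate controls were DMSO wells for no effect and wells without enzyme for full effect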
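Remaining NADH was detected by diaphorase (0.133 mg/mL) converting 37 µM resazurin to fluorescent resorufin, read at 0 and 20 minutes. The preceding 5-minute room-temperature reaction used 2 nM LDHA, 0.2 mM sodium pyruvate and 0.06 mM NADH at pH 7.4.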
GLP-1R inv ag: GLP-1 receptor (human) inverse agonism; P43220; HEK293 GLP-1R CRE-luciferase, luminescence, 24 h; GLP-1R form is constitutively active; Potency, µM (highest dose often 38.3 µM), without a hit: at the highest dose activity change, negative = inhibition, actives largely listed as inhibitors; hit rate 1.6% among 410,000; also: potency is read from the fitted curve at half-maximal effect; % is scaled to controls: 0 for no effect and ±100 for the full control effect; nearly all actives have a fitted effect of over 55% in size
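HEK293 cells stably co-expressing a cAMP-responsive luciferase reporter and constitutively active GLP-1R were seeded, incubated 12 h, then exposed to compounds for 24 h at 37 C. Luminescence was read 12 min after detection reagent; inverse agonists lower signal.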
ClpP inh valid: inhibits B. subtilis ClpP protease, hit validation. shares compounds with ClpP mod. purified B. subtilis ClpP, FRET-FV substrate cleavage, 20 min. Potency, µM (titrated, usually from 57.5 µM), without a hit: top-dose activity change, negative = inhibition, hits mostly inhibitors. hit rate 40% among 470. AID 743245; also: potency is read from the fitted curve at half-maximal effect; % is scaled to controls: 0 for no effect and ±100 for the full control effect; nearly all actives have a fitted effect of over 70% in size
* hit, by the source's call; [ ] = remark or other dose. Unless noted, calls follow the shape of the dose curve; as a rule, active = well fitted curve in the direction sought with a large enough effect; inconclusive = small, poorly fitted or top-dose-only effect, or another doubt; inactive = no such curve, though single readings can be large; an effect the other way counts as inactive or inconclusive.

How did O=C(O)c1cc(-c2cccc([N+](=O)[O-])c2)n[nH]1 do in these assays?
GLP1R cytotox: 10%; GLP-1R agonist: -6%; p53 reactivation: -5%; ClpP mod: -1%; LDHA block: -14; GLP-1R inv ag: -4%

Results for Cc1ccc(NC(=O)COC(=O)CCc2nc3ccccc3c(=O)[nH]2)c(Br)c1 ?
GLP1R cytotox: 5%[0.307 µM]; GLP-1R agonist: 5%; p53 reactivation: 2%; ClpP mod: 0%; LDHA block: 4; GLP-1R inv ag: 2%[0.307 µM]

How did O=C(Nc1ccc(-c2nc3cc(Cl)ccc3o2)cc1)C1CCCO1 (configuration not stated) do in these assays?
GLP1R cytotox: -17%; GLP-1R agonist: 1%; p53 reactivation: inconclusive; ClpP mod: 28µM*; LDHA block: -6; GLP-1R inv ag: -4%

Results for Cc1ccc(Cn2nccc2NC(=O)C2CCN(S(=O)(=O)c3ccc(C)c(C)c3)CC2)cc1 ?
LDHA block: 8

What do the screens show for `COc1ccc(C(=O)N2CCN(c3ccccn3)CC2)cc1`?
GLP1R cytotox: 0%; GLP-1R agonist: 4%; p53 reactivation: -2%; ClpP mod: -18%; LDHA block: 0; GLP-1R inv ag: -6%

What do the screens show for `CCSc1nc(N2CCOCC2)c2c(c1C#N)CC(C)(C)N(C)C2`?
GLP1R cytotox: -11%; GLP-1R agonist: 9%; p53 reactivation: 1%; ClpP mod: inconclusive; LDHA block: -4; GLP-1R inv ag: -9%

How did O=C1CC(c2ccccc2)Cc2nc3nc(C(F)(F)F)nn3cc21 (configuration not stated) do in these assays?
GLP1R cytotox: 40%; GLP-1R agonist: -9%; p53 reactivation: -1%; ClpP mod: 79%; LDHA block: 12; GLP-1R inv ag: 0%; ClpP inh valid: 24%

What do the screens show for `CCCc1c2ccccc2nc2ccccc12`?
GLP1R cytotox: 2%; GLP-1R agonist: 0%; p53 reactivation: -5%; ClpP mod: 7.1µM*; LDHA block: -6; GLP-1R inv ag: inconclusive; ClpP inh valid: 19µM*

What do the screens show for `NC(=O)c1ccccc1NS(=O)(=O)Cc1ccccc1`?
GLP1R cytotox: 5%; GLP-1R agonist: -8%; p53 reactivation: 7%; ClpP mod: 7.9µM*; LDHA block: -5; GLP-1R inv ag: 6%; ClpP inh valid: 22µM*

How did Cc1ccc(S(=O)(=O)Oc2ccc(C3C4=C(CCCC4=O)N(CCC(=O)O)C4=C3C(=O)CCC4)cc2Cl)cc1 do in these assays?
GLP1R cytotox: 2%[1.53 µM]; GLP-1R agonist: 1%; p53 reactivation: 3%; ClpP mod: 25µM*; LDHA block: 8; GLP-1R inv ag: 9%

What do the screens show for `CC(C)c1ccc(Nc2ncnc3c2c(-c2ccccc2)cn3-c2ccccc2)cc1`?
GLP1R cytotox: -2%; ClpP mod: 2.5µM*; LDHA block: 2; GLP-1R inv ag: -3%; ClpP inh valid: 24µM*

Results for CN1CCN(c2ccc(-c3cccc(NC(=O)COc4ccc(Cl)cc4)c3)nn2)CC1 ?
GLP1R cytotox: inconclusive; GLP-1R agonist: -16%; p53 reactivation: 11%; ClpP mod: inconclusive; LDHA block: -5; GLP-1R inv ag: inconclusive

What do the screens show for `COc1ccc(Br)cc1CNC(=O)c1cnc2sc(N3CCCCCC3)nn2c1=O`?
GLP1R cytotox: 1%; ClpP mod: 8.9µM*; LDHA block: -13; GLP-1R inv ag: 3%; ClpP inh valid: 0%

How did CCOC(=O)C1(Cc2cccc(Cl)c2)CCCN(C(=O)c2ccnn2C)C1 (configuration not stated) do in these assays?
GLP1R cytotox: 0%; GLP-1R agonist: -4%; p53 reactivation: inconclusive; ClpP mod: -9%; LDHA block: -1; GLP-1R inv ag: -5%

Results for Brc1cccc(-c2nnn3c2nc(NCc2ccc4c(c2)OCO4)c2ccccc23)c1 ?
GLP1R cytotox: 24%; GLP-1R agonist: 5%; ClpP mod: 23%; LDHA block: 1; GLP-1R inv ag: 11%; ClpP inh valid: inconclusive

What do the screens show for `CN1c2ccccc2Oc2nnc(Cl)cc21`?
GLP1R cytotox: 12%; GLP-1R agonist: 11%; p53 reactivation: -9%; LDHA block: -7; GLP-1R inv ag: 48%

How did Cc1cc(/C=C2\SC(=S)N(C)C2=O)c(C)n1-c1ccc(O)cc1 do in these assays?
GLP1R cytotox: 9%; GLP-1R agonist: -5%; p53 reactivation: 20%; ClpP mod: 1%; LDHA block: 0; GLP-1R inv ag: 1.4µM*

Results for Cc1nnc(NC(=O)CSCc2ccccc2)s1 ?
GLP1R cytotox: 2%; GLP-1R agonist: 7%; p53 reactivation: -3%; ClpP mod: -2%; LDHA block: -11; GLP-1R inv ag: -3%

What do the screens show for `CCCC(=O)Nc1ccc2oc(-c3ccc(OC)c(Br)c3)nc2c1`?
GLP1R cytotox: 4%; GLP-1R agonist: 3%; p53 reactivation: 16%; ClpP mod: 8.9µM*; LDHA block: -7; GLP-1R inv ag: 0%; ClpP inh valid: 24µM*

What do the screens show for `CC(=O)N1CCc2c(sc(NC(=O)C3CCCN3S(=O)(=O)c3cccs3)c2C(N)=O)C1` (configuration not stated)?
GLP1R cytotox: 22%; GLP-1R agonist: -2%; p53 reactivation: -4%; ClpP mod: 4µM*; LDHA block: -8; GLP-1R inv ag: 0%; ClpP inh valid: -28%

Results for CCOc1ccccc1OCC(=O)Nc1ccc(OC)c(S(=O)(=O)N2CCCCC2)c1 ?
GLP1R cytotox: 4%; GLP-1R agonist: 13%; p53 reactivation: -1%; ClpP mod: -1%; LDHA block: -4; GLP-1R inv ag: -19%

Results for Cc1cc(C)c(NC(=O)CSc2nc(=O)n(Cc3ccncc3)c3c2CCC3)c(C)c1 ?
GLP1R cytotox: -6%; ClpP mod: -25%; LDHA block: -9; GLP-1R inv ag: 1%

How did COc1cc(-c2coc3c(C(=O)NC4CCCCC4)cccc23)ccc1O do in these assays?
GLP1R cytotox: -9%; GLP-1R agonist: 14%; ClpP mod: -1%; LDHA block: 0; GLP-1R inv ag: inconclusive
